TAR Tat displ: TAR RNA-Tat peptide displacers, HIV-1, primary screen, biochemical, FRET, FAM/TAMRA-labeled Tat. HIV-1 TAR RNA, Tat peptide displacement FRET; stronger effect = higher value. z-score (no concentration beside the values). actives 0.6% (n = 100,000); active means z-score of 3 or more in at least 2 runs
CDC25B CDK2 inh: primary biochemical HTRF screen for blockers of M-phase inducer phosphatase 2 binding to CDK2/cyclin A. P30305+P24941. HTRF CDC25B-CDK2/CyclinA binding, anti-His/anti-Flag; stronger effect = higher value. z-score (concentration not given with the values). AID 1259370, 2018. actives 0.72% (n = 94,000); in the data active means z-score above about 3.2
Starred values were filed as active, the others as inactive. Rows were chosen to be rich in hits. Some 0.9% of all compounds tested hit in one or more screens of this group.

CC(C)c1ccc(C2CC(=O)N3CN(Cc4ccccc4)CSC3=C2C#N)cc1 (stereo not given) was read as TAR Tat displ 0.39 and CDC25B CDK2 inh 5*.
`O=C1c2ccccc2C(Nc2cccnc2)N1c1cccnc1` (stereo not given) gave TAR Tat displ -0.44 and CDC25B CDK2 inh -0.21.
`CCOC(=O)c1[nH]c2sc3c(c2c1N)CCCC3` gave TAR Tat displ 5.2* and CDC25B CDK2 inh 17*.
`COc1cccc(Nc2cc(N3CCOCC3)c3noc4c3c2C(=O)c2ccccc2-4)c1` gave TAR Tat displ 1.4 and CDC25B CDK2 inh -2.1.
`O=C(CN(C1=NC2CS(=O)(=O)CC2S1)c1ccccc1)Nc1ccc(Br)cc1` (stereo not given) gave TAR Tat displ 1.4 and CDC25B CDK2 inh -4.
O=C1c2ccccc2-c2onc3c(N4CCOCC4)cc(Nc4ccccc4)c1c23 was read as TAR Tat displ 0.02 and CDC25B CDK2 inh -2.2.
O=C(Nc1ccc2oc(-c3ccccc3)nc2c1)c1nc(-n2cnnc2)ccc1Br was read as TAR Tat displ 2.5.
For Cc1c(Cl)cccc1-n1nnc(-c2nc(-c3ccccc3Cl)no2)c1N the results were TAR Tat displ 0.2.
COc1cc(-c2oc3cc(O)cc(O)c3c(=O)c2O[C@@H]2O[C@H](CO)[C@@H](O)[C@H](O)[C@H]2O)ccc1O was read as TAR Tat displ 0.39.
Screening CCSc1nn2c(=O)cc(COc3cc(C)ccc3C)nc2s1 returned TAR Tat displ 7.7* and CDC25B CDK2 inh 1.1.
For COc1ccc(S(=O)(=O)NCCc2sc(C)nc2C)cc1C the results were TAR Tat displ 0.39.
For CN1CCN(c2cc(NCCO)c3c4c(onc24)-c2ccccc2C3=O)CC1 the results were TAR Tat displ 9* and CDC25B CDK2 inh 0.56.
For CCCNC(=S)Nc1ccc(Cl)cc1 the results were CDC25B CDK2 inh -0.64.
`CCOC(=O)C1CCCN1c1ncc(Cl)cc1[N+](=O)[O-]` (stereo not given) gave TAR Tat displ -9.8 and CDC25B CDK2 inh 14*.
For COC(=O)c1ccc(-c2cc(C(=O)O)c3c(-c4ccc(C)cc4)[nH]nc3n2)cc1 the results were TAR Tat displ 3.3.
For NC(=O)CSc1nc2ccc(NC(=O)c3ccco3)cc2s1 the results were TAR Tat displ 1.8 and CDC25B CDK2 inh 12*.
Screening CCOC(=O)c1cc(-c2ccccc2)sc1NC(=O)CSc1nc2ccccc2s1 returned CDC25B CDK2 inh -0.35.
`Cc1c(C(=O)O)sc2ncnc(Nc3cccc(Cl)c3)c12` gave TAR Tat displ 21*.
`O=C(O)CCCC(=O)Nc1cccc2cccnc12` gave TAR Tat displ 1.4 and CDC25B CDK2 inh -0.19.
`COc1ccc(-n2c(C)c3c(C)nn4cc(-c5ccc(C)o5)cc4c3c2C)cc1` gave TAR Tat displ 16* and CDC25B CDK2 inh 7.2*.
Screening O=C(O)c1ccc(Nc2nc3ccc(Cl)cc3n3cnnc23)cc1 returned TAR Tat displ 1 and CDC25B CDK2 inh -1.1.
CCOc1ccc(C2CC(=O)N3CN(C)CSC3=C2C#N)cc1OC (stereo not given) was read as TAR Tat displ -0.1 and CDC25B CDK2 inh 3.6*.
For CCOc1ccc(C2CC(=O)N3CN(c4ccc(OCC)cc4)CSC3=C2C#N)cc1 (stereo not given) the results were TAR Tat displ 0.45 and CDC25B CDK2 inh 2.1.
`CCn1c(=O)c2cc(C(=O)N(CCC(C)C)Cc3ccco3)sc2c2ccccc21` gave TAR Tat displ 1.3 and CDC25B CDK2 inh -1.4.
Screening CN(C)S(=O)(=O)c1ccc(C(=O)Nc2nc3ccc(S(=O)(=O)N(C)C)cc3s2)cc1 returned TAR Tat displ 0.06.
CC(C)C(=O)Nc1nnc2n1CCCS2 was read as TAR Tat displ 1.6.
For COc1ccc(C2CC(=O)Nc3c2cnn3-c2nc3ccccc3s2)cc1OC (stereo not given) the results were TAR Tat displ 2.1.
Cc1ccc(C2C(=O)N(C3CCCCCC3)CC(=O)N2Cc2ccccc2)cc1 (stereo not given) was read as CDC25B CDK2 inh -1.6.
For Cn1c(=O)c2cc(C(=O)NCCCN3CCCC3)sc2c2ccccc21 the results were TAR Tat displ -0.48 and CDC25B CDK2 inh 0.42.
For COc1ccc(Br)cc1C1C(C#N)=C(N)Oc2cc(O)ccc21 (stereo not given) the results were TAR Tat displ -2.8 and CDC25B CDK2 inh -1.4.
CN(C)c1ccc(CNc2n[nH]c(-c3ccco3)n2)cc1 was read as TAR Tat displ 3.1 and CDC25B CDK2 inh 15*.
`COCCN1CCn2c(nc3cc(Cl)ccc32)C1` gave TAR Tat displ 0.82 and CDC25B CDK2 inh 0.96.
Fc1ccc(-c2csc(-c3ccccn3)n2)cc1 was read as TAR Tat displ 2.1 and CDC25B CDK2 inh 0.11.
For COc1cccc(-c2nc3c(c(=O)[nH]2)Cc2ccccc2O3)c1O the results were TAR Tat displ 1.9 and CDC25B CDK2 inh -0.88.
CC1=C(c2ccc(F)cc2)S(=O)(=O)NC1=NCCC(C)C was read as TAR Tat displ -0.58.
`Cc1noc(NC(=O)Nc2c(-c3ccccc3Cl)noc2C)c1C` gave CDC25B CDK2 inh -2.2.
COc1ccc(S(=O)(=O)N(C(=O)c2ccco2)c2cc3sc(=O)oc3c3ccccc23)cc1 was read as TAR Tat displ 1.8 and CDC25B CDK2 inh 16*.
O=C(Nc1ccc(S(=O)(=O)N2CCOCC2)cc1)c1csnn1 was read as TAR Tat displ -2 and CDC25B CDK2 inh -1.3.
Cc1ccc2c(c1)C1C=CCC1C(C(=O)O)N2 (stereo not given) was read as TAR Tat displ 5.2 and CDC25B CDK2 inh -1.1.
Screening CN(C)CCNC(=O)c1ccc(NC2=NC3CS(=O)(=O)CC3S2)cc1 (stereo not given) returned TAR Tat displ 2.1.
Screening Cc1c2c(=O)n(-c3nc4ccccc4s3)nc-2cc(O)n1CCc1cnc[nH]1 returned TAR Tat displ 26* and CDC25B CDK2 inh -0.36.
O=C(NCC1CCCO1)Nc1ccc(Cl)c(Cl)c1 (stereo not given) was read as CDC25B CDK2 inh 2.5.
`FC(F)C(F)(F)C1=Nc2ccccc2N=C(c2cccs2)C1` gave CDC25B CDK2 inh 0.62.
For Cc1ccn2c(=O)c(C(=O)NCCCn3ccnc3)c(O)nc2c1 the results were TAR Tat displ -0.45 and CDC25B CDK2 inh -0.09.
For CCN1CCN(C(=O)C2CCCN(c3nnc(N4CCCC4=O)s3)C2)CC1 (stereo not given) the results were TAR Tat displ -1.4.
For Fc1ccccc1-n1ncc2c1ncn1nc(-c3ccccc3)nc21 the results were TAR Tat displ 1.9 and CDC25B CDK2 inh -1.7.
For Cc1csc(NC(=O)C2CCCN(c3cc(=O)n(C)c(=O)n3C)C2)n1 (stereo not given) the results were TAR Tat displ 1.9.
For COc1ccc(CN2CSC3=C(C#N)C(c4ccc(F)cc4)CC(=O)N3C2)cc1 (stereo not given) the results were TAR Tat displ 0.92 and CDC25B CDK2 inh 3.6*.
For NC(N)=NS(=O)(=O)c1ccc(N/C=C\C(=O)c2ccc3ccccc3c2)cc1 the results were CDC25B CDK2 inh 18*.
Screening Cn1c(=O)c2c(-c3ccccc3Br)n(-c3ccccc3)cc2n(C)c1=O returned TAR Tat displ 0.54 and CDC25B CDK2 inh -0.69.

Screens deposited in PubChem by Center for Chemical Genomics, University of Michigan.
